Key:
[1] = target: Platelet-derived growth factor receptor beta (Homo sapiens) (UniProt P09619); conditions: at 1 µM;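 further: each value is a mean percent inhibition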
[2] = target: Tyrosine-protein kinase FRK (Homo sapiens) (UniProt P42685); conditions: at 0.1 µM
[3] = target: Tyrosine-protein kinase FRK (Homo sapiens) (UniProt P42685); conditions: at 1 µM
[4] = target: Protein-tyrosine kinase 2-beta (Homo sapiens) (UniProt Q14289); conditions: at 0.1 µM
[5] = target: Protein-tyrosine kinase 2-beta (Homo sapiens) (UniProt Q14289); conditions: at 1 µM
[6] = target: Proto-oncogene tyrosine-protein kinase receptor Ret (Homo sapiens) (UniProt P07949); conditions: at 0.1 µM
Sequence of Proto-oncogene tyrosine-protein kinase receptor Ret (Homo sapiens) (P07949 whole entry): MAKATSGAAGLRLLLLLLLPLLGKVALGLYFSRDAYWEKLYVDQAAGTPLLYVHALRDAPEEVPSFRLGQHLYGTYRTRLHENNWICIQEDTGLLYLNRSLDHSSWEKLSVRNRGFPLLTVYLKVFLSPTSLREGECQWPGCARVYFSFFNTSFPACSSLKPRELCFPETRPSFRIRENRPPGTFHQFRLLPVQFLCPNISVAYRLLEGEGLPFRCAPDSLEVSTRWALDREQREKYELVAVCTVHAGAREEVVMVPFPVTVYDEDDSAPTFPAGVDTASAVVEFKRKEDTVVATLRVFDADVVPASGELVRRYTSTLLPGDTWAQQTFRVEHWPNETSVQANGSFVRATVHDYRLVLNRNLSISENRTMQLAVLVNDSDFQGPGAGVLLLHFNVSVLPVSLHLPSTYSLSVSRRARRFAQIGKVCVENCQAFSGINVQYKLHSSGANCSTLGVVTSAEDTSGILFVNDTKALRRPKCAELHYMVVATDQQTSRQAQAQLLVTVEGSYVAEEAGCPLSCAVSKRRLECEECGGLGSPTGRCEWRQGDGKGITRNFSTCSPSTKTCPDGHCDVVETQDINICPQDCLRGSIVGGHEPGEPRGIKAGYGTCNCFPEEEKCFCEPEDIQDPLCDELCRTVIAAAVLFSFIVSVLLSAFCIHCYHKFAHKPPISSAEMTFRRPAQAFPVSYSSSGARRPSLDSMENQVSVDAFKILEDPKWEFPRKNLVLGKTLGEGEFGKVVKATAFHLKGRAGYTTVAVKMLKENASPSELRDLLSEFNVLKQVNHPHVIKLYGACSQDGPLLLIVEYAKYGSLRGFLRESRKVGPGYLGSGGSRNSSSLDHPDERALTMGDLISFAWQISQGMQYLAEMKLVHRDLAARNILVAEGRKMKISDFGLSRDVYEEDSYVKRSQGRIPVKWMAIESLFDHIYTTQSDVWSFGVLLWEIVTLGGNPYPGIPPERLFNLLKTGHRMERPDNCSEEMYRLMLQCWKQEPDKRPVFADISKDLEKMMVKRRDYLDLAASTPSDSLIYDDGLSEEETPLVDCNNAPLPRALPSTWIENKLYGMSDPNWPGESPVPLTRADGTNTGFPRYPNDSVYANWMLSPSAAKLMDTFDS

[7] = target: Proto-oncogene tyrosine-protein kinase receptor Ret (Homo sapiens) (UniProt P07949); conditions: at 1 µM
[8] = system: Proto-oncogene tyrosine-protein kinase receptor Ret (Homo sapiens), P07949 [V804L]; conditions: at 0.1 µM
Sequence of Proto-oncogene tyrosine-protein kinase receptor Ret (Homo sapiens), P07949 [V804L] (P07949 whole entry V804L): as the sequence (P07949 whole entry) above, with V804L counted along it

[9] = system: Proto-oncogene tyrosine-protein kinase receptor Ret (Homo sapiens), P07949 [V804L]; conditions: at 1 µM
[10] = system: Proto-oncogene tyrosine-protein kinase receptor Ret (Homo sapiens), P07949 [Y791F]; conditions: at 0.1 µM
Sequence of Proto-oncogene tyrosine-protein kinase receptor Ret (Homo sapiens), P07949 [Y791F] (P07949 whole entry Y791F): as the sequence (P07949 whole entry) above, with Y791F counted along it

[11] = system: Proto-oncogene tyrosine-protein kinase receptor Ret (Homo sapiens), P07949 [Y791F]; conditions: at 1 µM
[12] = target: Macrophage-stimulating protein receptor (Homo sapiens) (UniProt Q04912); conditions: at 0.1 µM
[13] = target: Macrophage-stimulating protein receptor (Homo sapiens) (UniProt Q04912); conditions: at 1 µM
[14] = target: Proto-oncogene tyrosine-protein kinase ROS (Homo sapiens) (UniProt P08922); conditions: at 0.1 µM
Sequence of Proto-oncogene tyrosine-protein kinase ROS (Homo sapiens) (P08922 whole entry): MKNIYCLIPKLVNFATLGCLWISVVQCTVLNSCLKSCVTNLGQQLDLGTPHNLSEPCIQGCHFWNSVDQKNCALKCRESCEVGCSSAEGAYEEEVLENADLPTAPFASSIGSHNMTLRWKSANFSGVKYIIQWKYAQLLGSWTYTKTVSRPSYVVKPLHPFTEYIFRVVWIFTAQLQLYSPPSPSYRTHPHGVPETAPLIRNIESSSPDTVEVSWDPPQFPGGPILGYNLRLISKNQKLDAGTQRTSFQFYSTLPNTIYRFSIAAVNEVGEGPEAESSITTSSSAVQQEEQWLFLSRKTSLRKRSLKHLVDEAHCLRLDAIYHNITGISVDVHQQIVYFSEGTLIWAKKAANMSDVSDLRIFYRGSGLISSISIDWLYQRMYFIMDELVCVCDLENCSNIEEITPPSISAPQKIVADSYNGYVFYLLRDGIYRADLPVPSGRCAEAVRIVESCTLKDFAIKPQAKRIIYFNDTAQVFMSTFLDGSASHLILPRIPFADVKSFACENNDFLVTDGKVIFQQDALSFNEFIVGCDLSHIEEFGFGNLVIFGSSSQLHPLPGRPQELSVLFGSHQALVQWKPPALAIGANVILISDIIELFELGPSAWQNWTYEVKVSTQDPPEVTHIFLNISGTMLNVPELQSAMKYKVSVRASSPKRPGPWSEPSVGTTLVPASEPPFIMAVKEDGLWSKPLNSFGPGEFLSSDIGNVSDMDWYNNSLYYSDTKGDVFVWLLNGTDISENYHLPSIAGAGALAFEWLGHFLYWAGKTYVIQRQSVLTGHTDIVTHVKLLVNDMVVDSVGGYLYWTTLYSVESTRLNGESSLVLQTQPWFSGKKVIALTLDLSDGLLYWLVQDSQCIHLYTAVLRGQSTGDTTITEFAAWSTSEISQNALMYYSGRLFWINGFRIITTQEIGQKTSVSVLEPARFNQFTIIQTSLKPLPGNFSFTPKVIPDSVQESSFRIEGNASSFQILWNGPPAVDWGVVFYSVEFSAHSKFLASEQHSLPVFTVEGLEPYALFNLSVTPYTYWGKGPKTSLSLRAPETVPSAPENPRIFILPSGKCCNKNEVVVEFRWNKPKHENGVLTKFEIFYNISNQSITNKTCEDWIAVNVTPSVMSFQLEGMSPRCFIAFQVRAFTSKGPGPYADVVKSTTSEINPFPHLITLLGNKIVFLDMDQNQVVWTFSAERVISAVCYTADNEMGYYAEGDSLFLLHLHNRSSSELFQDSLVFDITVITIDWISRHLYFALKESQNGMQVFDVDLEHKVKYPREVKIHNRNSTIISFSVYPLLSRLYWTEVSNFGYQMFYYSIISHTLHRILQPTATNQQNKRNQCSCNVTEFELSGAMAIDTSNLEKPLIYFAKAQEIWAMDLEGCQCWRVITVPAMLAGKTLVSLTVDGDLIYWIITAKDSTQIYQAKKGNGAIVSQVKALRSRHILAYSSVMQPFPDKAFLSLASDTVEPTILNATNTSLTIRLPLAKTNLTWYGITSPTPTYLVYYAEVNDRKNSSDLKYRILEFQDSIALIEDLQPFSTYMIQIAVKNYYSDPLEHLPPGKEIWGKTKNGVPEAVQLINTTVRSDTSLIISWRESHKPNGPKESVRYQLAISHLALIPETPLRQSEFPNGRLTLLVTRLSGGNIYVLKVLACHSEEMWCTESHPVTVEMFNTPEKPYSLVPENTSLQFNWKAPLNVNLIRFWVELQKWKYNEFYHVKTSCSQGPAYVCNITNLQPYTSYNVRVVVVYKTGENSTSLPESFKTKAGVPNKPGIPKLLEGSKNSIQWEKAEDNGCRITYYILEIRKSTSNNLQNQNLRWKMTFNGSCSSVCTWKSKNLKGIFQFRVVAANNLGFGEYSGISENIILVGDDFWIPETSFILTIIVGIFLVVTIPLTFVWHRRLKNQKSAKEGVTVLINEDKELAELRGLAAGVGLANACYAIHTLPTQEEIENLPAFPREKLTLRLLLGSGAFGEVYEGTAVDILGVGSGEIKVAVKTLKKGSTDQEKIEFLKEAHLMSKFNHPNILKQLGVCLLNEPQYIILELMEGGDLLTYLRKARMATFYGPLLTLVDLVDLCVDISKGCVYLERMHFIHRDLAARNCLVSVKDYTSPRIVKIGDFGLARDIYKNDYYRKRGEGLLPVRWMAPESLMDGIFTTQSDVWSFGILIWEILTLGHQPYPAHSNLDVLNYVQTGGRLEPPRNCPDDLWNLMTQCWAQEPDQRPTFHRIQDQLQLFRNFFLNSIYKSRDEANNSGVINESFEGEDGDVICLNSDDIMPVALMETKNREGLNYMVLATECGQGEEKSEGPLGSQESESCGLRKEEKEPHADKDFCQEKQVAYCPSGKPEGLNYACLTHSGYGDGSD

[15] = target: Proto-oncogene tyrosine-protein kinase ROS (Homo sapiens) (UniProt P08922); conditions: at 1 µM
[16] = target: Proto-oncogene tyrosine-protein kinase Src (Homo sapiens) (UniProt P12931); conditions: at 0.1 µM
[17] = target: Proto-oncogene tyrosine-protein kinase Src (Homo sapiens) (UniProt P12931); conditions: at 1 µM
[18] = target: Tyrosine-protein kinase Srms (Homo sapiens) (UniProt Q9H3Y6); conditions: at 0.1 µM
[19] = target: Tyrosine-protein kinase Srms (Homo sapiens) (UniProt Q9H3Y6); conditions: at 1 µM
[20] = target: Tyrosine-protein kinase SYK (Homo sapiens) (UniProt P43405); conditions: at 0.1 µM;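 further: reported percentages are mean inhibition values for SYK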

Sequence of Protein-tyrosine kinase 2-beta (Homo sapiens) (Q14289 whole entry, looked up): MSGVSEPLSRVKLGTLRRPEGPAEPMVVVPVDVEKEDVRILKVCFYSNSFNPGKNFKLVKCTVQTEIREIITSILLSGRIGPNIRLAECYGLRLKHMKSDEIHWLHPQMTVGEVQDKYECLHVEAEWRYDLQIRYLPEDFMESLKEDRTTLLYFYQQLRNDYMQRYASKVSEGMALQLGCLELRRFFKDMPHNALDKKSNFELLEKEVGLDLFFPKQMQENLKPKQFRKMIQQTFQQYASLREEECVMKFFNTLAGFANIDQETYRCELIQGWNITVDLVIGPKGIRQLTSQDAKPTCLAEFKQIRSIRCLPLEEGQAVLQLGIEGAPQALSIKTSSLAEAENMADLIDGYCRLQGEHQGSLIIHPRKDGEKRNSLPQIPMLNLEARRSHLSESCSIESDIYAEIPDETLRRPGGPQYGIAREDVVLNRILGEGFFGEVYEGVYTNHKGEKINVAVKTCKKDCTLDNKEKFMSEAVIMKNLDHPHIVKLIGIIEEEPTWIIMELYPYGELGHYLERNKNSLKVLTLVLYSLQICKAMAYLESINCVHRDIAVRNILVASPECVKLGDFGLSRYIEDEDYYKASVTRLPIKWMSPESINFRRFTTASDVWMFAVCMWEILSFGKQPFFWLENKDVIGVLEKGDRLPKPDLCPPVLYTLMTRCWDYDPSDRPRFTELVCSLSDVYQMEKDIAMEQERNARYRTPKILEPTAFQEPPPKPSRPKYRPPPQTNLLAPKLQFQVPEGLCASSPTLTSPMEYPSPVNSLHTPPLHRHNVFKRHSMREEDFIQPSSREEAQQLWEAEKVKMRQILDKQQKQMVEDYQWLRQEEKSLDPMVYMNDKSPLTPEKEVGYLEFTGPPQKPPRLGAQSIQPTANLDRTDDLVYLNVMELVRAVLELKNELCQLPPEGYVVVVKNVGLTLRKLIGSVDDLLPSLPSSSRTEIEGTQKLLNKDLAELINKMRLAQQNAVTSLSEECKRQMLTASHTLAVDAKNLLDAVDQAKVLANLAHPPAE
Sequence of Tyrosine-protein kinase FRK (Homo sapiens) (P42685 whole entry): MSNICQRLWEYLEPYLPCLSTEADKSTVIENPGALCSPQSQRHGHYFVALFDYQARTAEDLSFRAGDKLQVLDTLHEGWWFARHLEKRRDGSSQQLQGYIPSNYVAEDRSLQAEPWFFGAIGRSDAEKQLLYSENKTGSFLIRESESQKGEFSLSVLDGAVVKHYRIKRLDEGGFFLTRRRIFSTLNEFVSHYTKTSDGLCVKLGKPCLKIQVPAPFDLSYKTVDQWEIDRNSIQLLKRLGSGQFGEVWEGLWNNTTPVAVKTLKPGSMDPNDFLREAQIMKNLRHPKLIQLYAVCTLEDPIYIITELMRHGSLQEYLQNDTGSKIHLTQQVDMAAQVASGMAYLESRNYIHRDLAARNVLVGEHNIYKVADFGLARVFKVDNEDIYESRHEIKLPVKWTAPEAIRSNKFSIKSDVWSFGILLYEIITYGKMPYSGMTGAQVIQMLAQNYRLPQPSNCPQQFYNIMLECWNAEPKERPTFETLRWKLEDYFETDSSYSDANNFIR

SMILES	inhibition [1] [%]	inhibition [2] [%]	inhibition [3] [%]	inhibition [4] [%]	inhibition [5] [%]	inhibition [6] [%]	inhibition [7] [%]	inhibition [8] [%]	inhibition [9] [%]	inhibition [10] [%]	inhibition [11] [%]	inhibition [12] [%]	inhibition [13] [%]	inhibition [14] [%]	inhibition [15] [%]	inhibition [16] [%]	inhibition [17] [%]	inhibition [18] [%]	inhibition [19] [%]	inhibition [20] [%]
COc1ccc(CNC(=O)c2ccc(-c3cc(-c4nnc(C)o4)ccc3C)cc2)cc1	13	0.66	1.5	-0.09	5.83	7.22	7.69	14	15.8	6.44	19.9	10.5	3.7	6.1	5.4	1.18	2.9	3.8	8.13	2.81
CC(=O)Nc1cccc(C#Cc2cncnc2Nc2ccc(OCc3cccc(F)c3)c(Cl)c2)c1	6.94	0.81	2.51	-2.17	4.14	6.84	11	5.7	9.51	13.3	13.3	0.77	4.22	7.46	12.2	10.8	6.18	2.87	0.23	3.21
CN1CCC(n2cnc(-c3ccc(F)cc3)c2-c2ccnc(N)n2)CC1	29.6	0.15	1.13	-2.24	6.37	5.6	18.7	1.63	13.3	4.75	27.5	5.16	-2.05	2.9	15.1	1.96	10.6	1.38	0.46	2.67
COC(=O)Nc1nc2ccc(S(=O)(=O)c3ccc(NC(=O)Nc4cc(C(F)(F)F)ccc4F)cc3)cc2[nH]1	4.49	2.02	0.33	2.8	6.27	5.15	5.22	5.11	2.64	5.5	0.06	0.24	1.14	2.51	3.41	7.41	6.38	-0.37	-3.26	1.38
Cc1cccc2c1NC(=O)/C2=N\Nc1ccc(S(N)(=O)=O)cc1	10.2	1.71	0.62	3.22	9.89	1.83	5.76	3.14	7.11	2.74	18.8	4.93	2.48	2.26	1.51	4.47	6.45	-0.7	-2.11	3.45
COC(=O)Nc1nc2ccc(Oc3ccc(NC(=O)Nc4cccc(Cl)c4)cc3)cc2[nH]1	28.7	0.45	0.48	0.45	5.25	52.1	74.4	23.8	54.8	45.5	79.7	2.59	6.24	1.51	2.59	4.21	1.43	-2.84	-1.42	0.41
CCc1nn2ncccc2c1-c1ccnc(NC2CC2)n1	13.8	1.9	1.77	-3.19	2.45	3.64	2.46	3.6	2.94	5.5	6.92	6.26	6.01	4.86	5.32	6.38	7.08	1.77	1.02	0.63
c1ccc(COc2ccc(Nc3ncnc4ccc(-c5ccco5)cc34)cc2)cc1	0.57	-0.18	0.89	-2.12	1.9	1.71	2.96	1.93	2.59	1.88	1.21	4.01	7.76	2.59	3.28	0.54	1.64	0.68	0.99	-0.45
Cc1ccc2c(-c3ccnc(Nc4ccccc4)n3)c(-c3ccc(F)cc3)nn2n1	68.1	3.09	14.2	15.2	47.5	14.8	46.6	1.27	0.44	14.7	50.7	0.11	3.58	2.77	5.97	15.3	63.2	1.58	9.73	-2.66
CS(=O)(=O)CCNCc1coc(-c2ccc3ncnc(Nc4ccc(OCc5ccccc5)cc4)c3c2)c1	5.87	1.08	0.27	3.8	3.38	3.04	8.54	3.88	5.06	6.2	8.25	-5.7	2.31	4.75	4.27	8.85	10.9	3.44	3.19	2.29
COc1ccc(-c2nn3ncccc3c2-c2ccnc(Nc3ccc4c(c3)OCCO4)n2)cc1	20.6	0.87	3.44	-3.39	10.2	8.94	47.3	3.01	3.4	11.7	56.2	-3.38	8.88	6.79	21.9	7.57	51.7	0.02	0.99	1.19
Fc1ccc(-c2cc(-c3c[nH]nc3-c3ccccn3)ccn2)cc1	11.8	2.82	1.26	7.36	19.4	5.13	2.43	2.33	8.21	3.92	13.8	4.71	8.86	6.8	8.14	0.27	9	-0.96	-1.26	0.3
CN1CCC(n2cnc(-c3ccc(F)cc3)c2-c2ccnc(Nc3ccccc3)n2)CC1	44.7	0.85	1.83	4.25	5.64	6.59	18.3	4.17	7.13	7.03	36.2	2.65	4	1.54	4	9.92	11.8	1.77	3.09	1.08
Fc1ccc(-c2nn3ccccc3c2-c2ccncc2)cc1	12.7	0.42	1.58	3.99	4.06	1.59	5.12	0.36	1.74	4.32	7.11	3.62	3.94	1.35	3.41	-0.8	5	-1.74	0.28	2.26
CC(C)COC(=O)c1ccc2c(c1)/C(=C/Nc1ccc(S(N)(=O)=O)cc1)C(=O)N2	86	-0.58	1.92	2.4	16.5	34	78	54.5	82.4	25.2	69.9	-0.4	16.7	1.71	15.3	2.28	39.5	5.32	3.32	4.14
CN(C)CCOc1ccc(-c2nc(-c3ccncc3)c(-c3ccc4c(c3)CC/C4=N\O)[nH]2)cc1	15.7	2.18	1.99	5.76	10.5	5.96	7.06	3.07	6.45	2.28	20.2	-1.14	7.41	3.61	5.38	0.25	11.9	-1.81	-0.6	-2.98
CC(C)(CO)CNC(=O)c1ccc2c(c1)/C(=N/Nc1ccc(S(N)(=O)=O)cc1)C(=O)N2	72.3	-0.08	-0.01	-4.01	18.8	9.94	49.1	33.5	72.5	13.8	56.3	3.52	2.41	0.74	3.7	5.77	34.2	-0.93	0.39	0.61
COc1ccc2c(-c3ccnc(Nc4cccc(OC(F)(F)F)c4)n3)cnn2n1	32.6	1.94	1.99	14.4	59.9	3.2	8.79	3.12	12.5	1.41	11.9	2.53	9.83	11.1	46.5	5.55	23.6	-1.28	1.58	-2.58
Cc1ccc(O)cc1Nc1ccnc2cc(-c3ccccn3)ccc12	87	18.9	68.2	10.1	17.6	84.2	89.8	4.72	3.44	92.3	93.5	-2	4.51	6.57	7.97	61	90.4	9.32	39.8	-5.01
CC1=C(C(=O)Nc2cc(Cl)c3[nH]ncc3c2)C(c2ccc(C(F)(F)F)cc2)CC(=O)N1 (stereo not given)	3.69	3.64	7.85	5.71	9.35	4.22	15.2	4.98	33.3	2.42	18.1	13.4	11.4	4.57	6.5	1.84	30.8	-1.35	3.11	-2.63
COc1cc(Nc2nccc(Nc3ccc4c(C)n[nH]c4c3)n2)cc(OC)c1OC	87.5	1.94	11.5	25.2	84.3	51.1	84	25.3	68.7	57.5	82.4	6.16	34.4	40.6	70	68.4	92.1	4.33	12.6	-1.75
O=C(O[C@H]1CN[C@H](C#Cc2cc3ncnc(Nc4ccc(Cc5ccccc5)cc4)c3s2)C1)N1CCOCC1	0.85	1.3	1.99	0.11	-6.94	3.39	5.06	1.75	2.21	1.94	4.61	2.34	3.27	-0.61	2.78	3.84	7.75	-3.02	-2.02	-0.1
COc1cc(N2CCN(C(C)C)CC2)ccc1Nc1nc(Nc2ccc(F)cc2C(N)=O)c2cc[nH]c2n1	26.9	2.93	12.7	95.5	97.8	-3.34	9.44	8.15	43.8	4.48	16.6	0.61	-0.44	51.8	81.8	6.34	10.4	1.36	7.98	0.19
FC(F)(F)c1cccc(-c2nn3ncccc3c2-c2ccnc(Nc3ccc4c(c3)OCCO4)n2)c1	14.4	0.89	5.26	-0.64	13.1	7.52	31.8	4.11	2.86	7.75	22.1	5.16	4.5	1.05	4.18	12.8	47.9	0.82	2.59	0.9
Nc1nc(-c2ccc(F)cc2)c(-c2ccc3ncccc3n2)s1	42.9	2.59	2.66	10	14.3	8.56	14.8	4.68	7.83	7.45	14	-8.7	7.82	4.44	15.8	-1.89	14.2	0.67	3.74	-1.32
CNC(=O)c1cncc(/C=C/c2ccccc2Cl)c1	20	0.04	0.05	-1.7	-0.21	4.56	7.64	0.9	10	0.47	22.8	2.22	7.21	-2.16	2.7	10.1	7.14	1.76	3.3	7.26
